# Measurements: the supplement of paper PMC11732987, “Enantioselective OTUD7B fragment discovery through chemoproteomics screening and high-throughput optimisation” (Communications Chemistry, 2025)
# A number with no mark means an inactive call.
# Legend:
# Assay in all cases: log2 ratio of Biotin-Ahx-Ub-VS probe labelling (fragment/DMSO); higher = less target engagement (more negative = stronger competition), active = hit call of the paper (q ≤ 0.05, log2 ratio ≤ -1)
# Settings in all cases: compound concentration: 200 uM; treatment time: 3 h
# OTUD6B = molecular target: T1, OTUD6B (UniProt Q8N6M0)
# T1 sequence (whole entry): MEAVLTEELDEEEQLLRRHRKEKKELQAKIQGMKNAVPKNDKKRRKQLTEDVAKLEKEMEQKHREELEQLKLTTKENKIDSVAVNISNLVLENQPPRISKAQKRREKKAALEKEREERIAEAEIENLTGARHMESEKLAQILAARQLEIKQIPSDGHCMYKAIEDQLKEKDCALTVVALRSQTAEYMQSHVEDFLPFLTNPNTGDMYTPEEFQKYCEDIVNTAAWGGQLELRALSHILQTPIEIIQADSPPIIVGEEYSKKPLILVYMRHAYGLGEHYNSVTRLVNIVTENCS
# Summary of the method: (§1)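 HEK293T lysate in Tris/CHAPS/IGEPAL buffer with protease inhibitors (495 µg per sample) was given fragment at 200 µM or vehicle for 3 h, in triplicate. It then received Biotin-Ahx-Ub-VS at 0.5 µM final for 1 h. Labelled DUBs were NeutrAvidin-enriched, digested with LysC and trypsin, and run by diaPASEF LC-MS/MS. Values are average log2 fragment/vehicle ratios by unpaired t-test on global-median-normalised Spectronaut quantities of proteins with ≥2 unique peptides.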
# OTUD7B = molecular target: T2, OTUD7B (UniProt Q6GQQ9)
# T2 sequence (whole entry): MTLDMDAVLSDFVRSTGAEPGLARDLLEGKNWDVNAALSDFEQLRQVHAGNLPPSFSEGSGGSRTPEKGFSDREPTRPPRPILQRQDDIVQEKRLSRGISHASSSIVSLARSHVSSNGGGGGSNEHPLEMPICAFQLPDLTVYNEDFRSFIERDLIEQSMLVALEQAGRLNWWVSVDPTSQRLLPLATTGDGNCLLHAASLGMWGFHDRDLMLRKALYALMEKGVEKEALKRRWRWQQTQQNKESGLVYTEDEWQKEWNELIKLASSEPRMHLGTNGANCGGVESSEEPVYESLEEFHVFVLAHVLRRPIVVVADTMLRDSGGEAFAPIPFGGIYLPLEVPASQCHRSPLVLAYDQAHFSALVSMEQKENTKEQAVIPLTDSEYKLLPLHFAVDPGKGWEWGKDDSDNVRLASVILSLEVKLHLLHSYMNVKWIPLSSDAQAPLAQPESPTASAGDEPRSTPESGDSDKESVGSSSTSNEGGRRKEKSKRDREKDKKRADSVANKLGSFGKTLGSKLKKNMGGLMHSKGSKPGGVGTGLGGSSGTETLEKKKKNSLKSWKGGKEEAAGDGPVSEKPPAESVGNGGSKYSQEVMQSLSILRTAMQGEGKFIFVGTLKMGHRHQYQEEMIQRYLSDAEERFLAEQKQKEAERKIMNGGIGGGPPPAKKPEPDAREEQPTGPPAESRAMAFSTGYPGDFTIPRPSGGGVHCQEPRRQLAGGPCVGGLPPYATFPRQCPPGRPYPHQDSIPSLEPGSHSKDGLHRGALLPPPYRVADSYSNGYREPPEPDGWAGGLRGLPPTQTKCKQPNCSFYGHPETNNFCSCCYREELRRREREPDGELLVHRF
# Summary of the method: as §1
# PRPF8 = PRPF8 (UniProt Q6P2Q9)
# Summary of the method: as §1
# PSMD7 = molecular target: T3, PSMD7 (UniProt P51665)
# T3 sequence (whole entry): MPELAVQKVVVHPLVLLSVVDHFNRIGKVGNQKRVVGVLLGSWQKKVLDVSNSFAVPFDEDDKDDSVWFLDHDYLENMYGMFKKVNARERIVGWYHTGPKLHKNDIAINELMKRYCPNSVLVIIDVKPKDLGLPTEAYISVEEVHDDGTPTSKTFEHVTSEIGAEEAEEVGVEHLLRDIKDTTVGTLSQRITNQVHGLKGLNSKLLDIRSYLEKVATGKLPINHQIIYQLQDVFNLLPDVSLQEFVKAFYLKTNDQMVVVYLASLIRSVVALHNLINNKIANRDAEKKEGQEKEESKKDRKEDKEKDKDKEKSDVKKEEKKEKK
# Summary of the method: as §1
# UCHL1 = UCHL1 (UniProt P09936)
# Chain of UCHL1 (P09936 whole entry, looked up): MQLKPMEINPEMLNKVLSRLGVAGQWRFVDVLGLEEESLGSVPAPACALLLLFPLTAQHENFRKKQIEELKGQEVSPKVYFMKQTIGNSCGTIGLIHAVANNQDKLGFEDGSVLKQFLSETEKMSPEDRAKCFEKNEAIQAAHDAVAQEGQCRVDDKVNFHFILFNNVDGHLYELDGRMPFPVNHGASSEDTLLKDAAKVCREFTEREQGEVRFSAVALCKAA
# Summary of the method: as §1
# UCHL3 = molecular target: T4, UCHL3 (UniProt P15374)
# T4 sequence (whole entry): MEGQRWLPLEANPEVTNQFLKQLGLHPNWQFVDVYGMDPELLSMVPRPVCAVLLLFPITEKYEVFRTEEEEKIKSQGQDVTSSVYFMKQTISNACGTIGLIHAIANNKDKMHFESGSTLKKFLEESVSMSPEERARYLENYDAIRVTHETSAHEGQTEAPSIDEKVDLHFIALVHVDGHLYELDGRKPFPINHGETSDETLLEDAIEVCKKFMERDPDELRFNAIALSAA
# Summary of the method: as §1
# UCHL5 = molecular target: T5, UCHL5 (UniProt Q9Y5K5)
# T5 sequence (whole entry): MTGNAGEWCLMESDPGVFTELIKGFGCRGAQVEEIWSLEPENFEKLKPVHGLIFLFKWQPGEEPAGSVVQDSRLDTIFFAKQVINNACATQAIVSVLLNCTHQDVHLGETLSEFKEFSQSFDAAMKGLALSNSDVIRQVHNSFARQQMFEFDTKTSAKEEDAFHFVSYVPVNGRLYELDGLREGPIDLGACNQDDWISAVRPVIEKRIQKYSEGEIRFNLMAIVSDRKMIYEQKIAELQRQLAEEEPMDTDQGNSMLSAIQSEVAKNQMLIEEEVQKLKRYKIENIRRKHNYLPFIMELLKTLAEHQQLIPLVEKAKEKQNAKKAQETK
# Summary of the method: as §1
# USP10 = USP10 (UniProt Q14694)
# Chain of USP10 (Q14694 whole entry): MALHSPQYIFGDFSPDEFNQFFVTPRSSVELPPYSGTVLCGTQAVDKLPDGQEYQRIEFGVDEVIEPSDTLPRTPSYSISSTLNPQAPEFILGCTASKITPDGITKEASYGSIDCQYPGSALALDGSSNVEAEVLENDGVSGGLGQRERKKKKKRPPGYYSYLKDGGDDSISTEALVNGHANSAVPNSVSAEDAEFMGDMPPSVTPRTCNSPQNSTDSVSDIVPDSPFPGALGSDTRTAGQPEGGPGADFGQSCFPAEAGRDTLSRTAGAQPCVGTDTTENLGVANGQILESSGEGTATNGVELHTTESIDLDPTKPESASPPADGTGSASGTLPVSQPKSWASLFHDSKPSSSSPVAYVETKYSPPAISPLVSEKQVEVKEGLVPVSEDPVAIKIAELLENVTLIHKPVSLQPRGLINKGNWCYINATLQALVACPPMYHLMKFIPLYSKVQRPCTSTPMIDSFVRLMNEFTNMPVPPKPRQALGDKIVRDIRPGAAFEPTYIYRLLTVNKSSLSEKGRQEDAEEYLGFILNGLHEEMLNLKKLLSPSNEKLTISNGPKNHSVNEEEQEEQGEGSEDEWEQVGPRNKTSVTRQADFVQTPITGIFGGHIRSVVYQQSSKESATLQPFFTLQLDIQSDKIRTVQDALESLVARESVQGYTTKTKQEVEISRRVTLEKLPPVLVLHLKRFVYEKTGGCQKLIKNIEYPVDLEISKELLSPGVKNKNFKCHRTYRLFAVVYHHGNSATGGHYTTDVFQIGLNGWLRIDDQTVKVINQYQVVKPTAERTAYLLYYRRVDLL
# Summary of the method: as §1
# USP15 = molecular target: T6, USP15 (UniProt Q9Y4E8)
# T6 sequence (whole entry): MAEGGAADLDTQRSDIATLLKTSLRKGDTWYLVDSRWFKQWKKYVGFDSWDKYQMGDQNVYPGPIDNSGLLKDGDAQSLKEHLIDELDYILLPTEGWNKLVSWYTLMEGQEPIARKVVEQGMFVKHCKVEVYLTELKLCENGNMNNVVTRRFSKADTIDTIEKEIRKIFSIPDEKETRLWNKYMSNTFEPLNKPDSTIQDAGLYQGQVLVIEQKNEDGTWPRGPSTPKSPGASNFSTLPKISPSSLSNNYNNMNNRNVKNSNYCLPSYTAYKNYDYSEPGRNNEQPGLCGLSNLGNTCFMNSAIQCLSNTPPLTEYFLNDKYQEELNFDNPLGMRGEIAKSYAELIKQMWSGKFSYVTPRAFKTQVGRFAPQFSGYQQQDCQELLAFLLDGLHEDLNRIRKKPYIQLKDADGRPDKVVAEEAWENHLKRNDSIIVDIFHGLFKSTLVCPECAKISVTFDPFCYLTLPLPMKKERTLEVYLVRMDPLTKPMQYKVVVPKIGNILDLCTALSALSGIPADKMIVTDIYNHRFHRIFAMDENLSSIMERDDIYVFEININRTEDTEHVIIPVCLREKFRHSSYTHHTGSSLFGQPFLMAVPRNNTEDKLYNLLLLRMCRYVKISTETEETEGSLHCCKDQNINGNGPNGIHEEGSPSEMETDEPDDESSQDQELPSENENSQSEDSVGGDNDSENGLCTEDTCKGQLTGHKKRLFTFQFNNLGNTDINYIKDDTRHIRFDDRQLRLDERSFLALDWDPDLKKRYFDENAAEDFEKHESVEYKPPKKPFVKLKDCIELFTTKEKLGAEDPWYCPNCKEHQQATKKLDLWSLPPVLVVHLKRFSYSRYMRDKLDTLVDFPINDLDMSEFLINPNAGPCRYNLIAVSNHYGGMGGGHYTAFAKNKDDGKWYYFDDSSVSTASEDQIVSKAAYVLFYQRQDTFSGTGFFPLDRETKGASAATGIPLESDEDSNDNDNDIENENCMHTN
# Summary of the method: as §1
# USP16 = USP16 (UniProt Q9Y5T5)
# Chain of USP16 (Q9Y5T5 whole entry, looked up): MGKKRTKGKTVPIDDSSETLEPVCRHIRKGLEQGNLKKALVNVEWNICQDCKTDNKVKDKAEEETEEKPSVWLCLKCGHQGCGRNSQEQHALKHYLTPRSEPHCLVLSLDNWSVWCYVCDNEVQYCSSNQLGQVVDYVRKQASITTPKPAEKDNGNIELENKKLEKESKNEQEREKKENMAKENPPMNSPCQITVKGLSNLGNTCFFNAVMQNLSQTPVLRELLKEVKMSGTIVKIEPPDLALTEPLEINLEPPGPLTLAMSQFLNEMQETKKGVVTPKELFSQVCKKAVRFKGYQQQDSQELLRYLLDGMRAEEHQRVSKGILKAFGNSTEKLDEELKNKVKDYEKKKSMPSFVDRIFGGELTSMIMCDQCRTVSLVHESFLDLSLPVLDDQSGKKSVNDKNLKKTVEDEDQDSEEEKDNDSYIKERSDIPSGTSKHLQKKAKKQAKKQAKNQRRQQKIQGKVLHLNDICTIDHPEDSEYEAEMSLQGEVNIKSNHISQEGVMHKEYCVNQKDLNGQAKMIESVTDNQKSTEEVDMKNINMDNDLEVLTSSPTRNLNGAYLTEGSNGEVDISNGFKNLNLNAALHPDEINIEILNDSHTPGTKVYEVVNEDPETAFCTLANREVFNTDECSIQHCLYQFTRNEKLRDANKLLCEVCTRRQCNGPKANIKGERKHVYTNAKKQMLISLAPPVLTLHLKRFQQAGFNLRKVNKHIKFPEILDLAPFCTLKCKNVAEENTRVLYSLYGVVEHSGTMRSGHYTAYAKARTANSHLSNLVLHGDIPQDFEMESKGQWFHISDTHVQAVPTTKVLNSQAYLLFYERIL
# Summary of the method: as §1
compound,measurement,setting,value
O=C(CCl)N1CCC(OCc2ccccc2F)CC1,log2 ratio of Biotin-Ahx-Ub-VS probe labelling,OTUD6B,0.102
same,log2 ratio of Biotin-Ahx-Ub-VS probe labelling,OTUD7B,-0.198
same,log2 ratio of Biotin-Ahx-Ub-VS probe labelling,PRPF8,0.14
same,log2 ratio of Biotin-Ahx-Ub-VS probe labelling,PSMD7,0.0473
same,log2 ratio of Biotin-Ahx-Ub-VS probe labelling,UCHL1,-1.13 (active)
same,log2 ratio of Biotin-Ahx-Ub-VS probe labelling,UCHL3,0.341
same,log2 ratio of Biotin-Ahx-Ub-VS probe labelling,UCHL5,-0.00457
same,log2 ratio of Biotin-Ahx-Ub-VS probe labelling,USP10,-0.192
same,log2 ratio of Biotin-Ahx-Ub-VS probe labelling,USP15,-0.104
same,log2 ratio of Biotin-Ahx-Ub-VS probe labelling,USP16,-0.184
